In PubChem BioAssay (EPA / NIEHS):
Calls of active or inactive are those of the source. Rule for the calls: active = hit-call score of the fitted dose curve at least 0.9, where 1 is the maximum; inactive = score below 0.9.

Target: Hepatocyte nuclear factor 3-beta (Homo sapiens) (UniProt Q9Y261)
Assay: ATG_FoxA2_CIS: Attagene CIS-FACTORIAL HepG2 Assay for human Forkhead box A2 (FOXA2) (AID 2282942)
Conditions: HepG2 cis-reporter transcription factor activity, 24 h; actives raise or lower the signal
Experimental: ATG_CIS is a cell-based, multiplexed-readout assay that uses HepG2, a human liver cell line, with measurements taken at 24 hours after chemical dosing in a 24-well plate.ATG_FoxA2_CIS is one of 52 assay component(s) measured or calculated from the ATG_CIS assay. It is designed to make measurements of mRNA induction, a form of inducible reporter, as detected with fluorescence intensity signals by Reverse transcription polymerase chain reaction (RT-PCR) and Capillary electrophoresis technology.Data from the assay component ATG_FoxA2_CIS was analyzed into 1 assay endpoint. This assay endpoint, ATG_FoxA2_CIS, was analyzed with bidirectional fitting relative to DMSO as the negative control and baseline of activity. Using a type of inducible reporter, measures of mRNA for gain or loss-of-signal activity can be used to understand the reporter gene at the transcription factor-level as they relate to the gene FOXA2. Furthermore, this assay endpoint can be referred to as a primary readout, because this assay has produced multiple assay endpoints where this one serves a reporter gene function. To generalize the intended target to other relatable targets, this assay endpoint is annotated to the dna binding intended target family, where the subfamily is forkhead box protein.
Human liver HepG2 cells are transiently transfected with multiple reporter transcription units (MRTUs) in 6-well plates using FuGene 6 reagent (Roche; 3 ml FuGene/1 mg DNA). The MRTU constructs are regulated by a cis-regulating element (promoter). […] A major difference between the CIS and TRANS system is that in CIS activities of endogenous TFs are measured, whereas the TRANS assay evaluates changes in activities of exogenous, chimeric NR-Gal4 proteins. […] At the end of 24 hour incubation, total RNA was isolated using TriZol reagent (Invitrogen). The isolated RNA is then reverse-transcribed using oligo(dT) primer and Mo-MLV reverse transcriptase (Invitrogen) with DNAse I (Ambion) treatment for 30 min. The one-tenth of the produced cDNA was amplified by PCR using Taq DNA polymerase (Invitrogen) and two reporter sequence-specific primers. The PCR products were fluorescently labeled by primer extension with 6-arboxyfluorescein (6-FAM) 5'-labeled reporter sequence-specific primer (2 min at 95 C, 20 s at 68 C and 10 min at 72 C) and these products were digested with 5U of HpaI (New England Biolabs) for 2h at 37 C. The fragments were purified using Qiaquick PCR columns (Qiagen), analyzed on an ABI 3130xL genetic analyzer (Applied Biosystems) with peak positions identified by using a set of X-rhodamine (ROX)-labeled MapMarker1000 molecular weight standards (BioVentures). The raw capillary electrophoresis data was processed using Attagraph software (Attagene).

Sequence of Hepatocyte nuclear factor 3-beta (Homo sapiens) (Q9Y261 whole entry, looked up): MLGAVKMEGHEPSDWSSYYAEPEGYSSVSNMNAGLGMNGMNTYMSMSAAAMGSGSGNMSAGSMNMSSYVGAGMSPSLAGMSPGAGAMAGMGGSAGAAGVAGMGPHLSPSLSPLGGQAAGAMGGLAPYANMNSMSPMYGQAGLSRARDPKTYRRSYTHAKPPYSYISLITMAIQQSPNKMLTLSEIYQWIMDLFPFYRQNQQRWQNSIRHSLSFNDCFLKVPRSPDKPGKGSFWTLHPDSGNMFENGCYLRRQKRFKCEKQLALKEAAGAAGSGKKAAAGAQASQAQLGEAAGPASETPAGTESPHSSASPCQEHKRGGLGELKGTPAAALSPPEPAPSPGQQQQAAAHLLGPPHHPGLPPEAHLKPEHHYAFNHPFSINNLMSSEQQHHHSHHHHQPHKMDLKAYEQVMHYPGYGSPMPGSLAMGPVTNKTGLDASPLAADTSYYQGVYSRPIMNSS

SMILES	outcome	AC50
CC(=O)C1C(=O)C=C(C)OC1=O (stereo not given)	inactive	–
OCCCO	inactive	–
CCCCCCCCOS(=O)(=O)O	inactive	–
OCC=Cc1ccccc1	inactive	–
CC/C=C\CCOC(C)OCC (stereo not given)	inactive	–
CC(=O)Oc1c(C)c(C)c2c(c1C)CC[C@@](C)(CCC[C@H](C)CCC[C@H](C)CCCC(C)C)O2	inactive	–
S=c1[nH][nH]c(=S)s1	inactive	–
CC(C)(C)C1CCC(O)CC1 (stereo not given)	inactive	–
O=Cc1ccccc1O	inactive	–
Cc1ccccc1S	inactive	–
CCOC(=O)CC1(C)OCC(C)O1 (stereo not given)	inactive	–
CCCCCCCCCCOC(=O)c1ccccc1C(=O)OCCCCCCCC	inactive	–
CCCOC(=O)CC	inactive	–
CC(CCO)CC(C)(C)C (stereo not given)	inactive	–
c1ccc2scnc2c1	inactive	–
CC(O)CNCC(C)O (stereo not given)	inactive	–
CC(C)(C)c1cccc(O)c1	inactive	–
CCCCCc1cccc(=O)o1	inactive	–
CC1=C(C=O)C(C)(C)CCC1	inactive	–
CCC(C)C1CCCCC1=O (stereo not given)	inactive	–

SMILES	outcome	AC50
CCCCCCCCCCO[C@@H]1O[C@H](CO)[C@@H](O)[C@H](O)[C@H]1O	inactive	–
Cc1cccc(C)c1	inactive	–
CCOCC(C)O (stereo not given)	inactive	–
C[C@H](CCC(=O)O)[C@H]1CC[C@H]2[C@@H]3CC[C@@H]4C[C@H](O)CC[C@]4(C)[C@H]3CC[C@]12C	–	170 µM (active)
CC(C)C(=O)OCC=Cc1ccccc1	inactive	–
CCC(=O)OCC=Cc1ccccc1	inactive	–
CC(C)Cc1ccc(C(C)C(=O)O)cc1 (stereo not given)	inactive	–
C=C(C)C(=O)OCCN(C)C	inactive	–
O=C(OCc1ccccc1)c1ccccc1O	inactive	–
CC(O)CN (stereo not given)	inactive	–
CCOC(=O)CCCCCCCCC(=O)OCC	inactive	–
O=c1cc(-c2ccc(O)cc2)oc2cc(O)cc(O)c12	inactive	–
CCCCCCCC1CCCC1=O (stereo not given)	inactive	–
CC12CCC(C1)C(C)(C)C2O (stereo not given)	inactive	–
CC(=O)Nc1cc(S(=O)(=O)O)cc2cc(S(=O)(=O)O)c(N=Nc3ccccc3)c(O)c12	inactive	–
c1ccc(Cc2ccccc2)cc1	inactive	–
C=CC(O)CCCCC (stereo not given)	inactive	–
CN(C)C(=O)Nc1ccccc1	inactive	–
CCCCCC(=O)O[C@]1(C(C)=O)CC[C@H]2[C@@H]3CCC4=CC(=O)CC[C@]4(C)[C@H]3CC[C@@]21C	inactive	–
COc1ccccc1O	inactive	–
